Measured potencies and affinities stand elsewhere. Records with an inconclusive call do not appear. Active and inactive are the calls of the source.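 The calls were made as follows: active = in every test run, a fitted half-maximal concentration for signal decrease at or below twice the highest tested concentration; inconclusive = runs disagree, flat 30 to 70% decrease, or poor fit; inactive = the rest.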
Experiment: activation of miR-122 Renilla sensor silencing – cell-based, Huh7 psiCHECK-miR122, Renilla luciferase, cherry-picked, dose response (AID 651956);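 also: Renilla luciferase from a miR-122 sensor reporter so lower signal means miR-122 activation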
Settings: Huh7 psiCHECK-miR122 Renilla luciferase reporter, 48 h; series mostly up to 35 µM

Which outcome does the source give for `C/C=C/c1ccc([C@H]2[C@@H](CO)N(Cc3ccccn3)[C@@H]2CNC(=O)CC)cc1` here?
Its outcome is “inactive”.

With `O=C(Nc1ccc(F)cc1)N1C[C@H]2[C@@H](c3ccccc31)[C@H](CO)N2C(=O)c1ccncc1` as the compound, how does the outcome read?
Its outcome is “inactive”.

For `OC[C@H]1[C@@H](c2ccccc2)[C@H](CNCC2CCC2)N1CC1CC1`, which outcome is on record?
Its outcome is “inactive”.

With `c1ccc(CCCNCCCn2cnc3c(OCc4ccccc4)ncnc32)cc1` as the compound, how does the outcome read?
The outcome was “inactive”.

With `CCCC(=O)Nc1ccc2c(c1)C(=O)N(C)[C@H]1CC[C@@H](CC(=O)NCCN3CCCCC3)O[C@H]1CO2` as the compound, how does the outcome read?
Its outcome is “inactive”.

With `CC(=O)N(C)C[C@@H]1[C@@H](c2ccc(-c3cccc(C#N)c3)cc2)[C@H](CO)N1C(C)=O` as the compound, how does the outcome read?
The outcome was “inactive”.
